This excerpt belongs to a sample that is enriched for hits.
LmPK inh: qHTS Assay for Inhibitors of Leishmania Mexicana Pyruvate Kinase (LmPK); AID 1721, 2009; 0.37% of 290,000 active; purified LmPK, Kinase-Glo ATP luminescence, 1 h; Potency, µM (highest dose often 57.5 µM), for the others: at the top dose activity change, negative = inhibition, hits mostly inhibitors; Q27686; also: potency is read from the fitted curve at half-maximal effect; % is scaled to controls: 0 for no effect and ±100 for the full control effect
Target sequence (Q27686 whole entry, looked up): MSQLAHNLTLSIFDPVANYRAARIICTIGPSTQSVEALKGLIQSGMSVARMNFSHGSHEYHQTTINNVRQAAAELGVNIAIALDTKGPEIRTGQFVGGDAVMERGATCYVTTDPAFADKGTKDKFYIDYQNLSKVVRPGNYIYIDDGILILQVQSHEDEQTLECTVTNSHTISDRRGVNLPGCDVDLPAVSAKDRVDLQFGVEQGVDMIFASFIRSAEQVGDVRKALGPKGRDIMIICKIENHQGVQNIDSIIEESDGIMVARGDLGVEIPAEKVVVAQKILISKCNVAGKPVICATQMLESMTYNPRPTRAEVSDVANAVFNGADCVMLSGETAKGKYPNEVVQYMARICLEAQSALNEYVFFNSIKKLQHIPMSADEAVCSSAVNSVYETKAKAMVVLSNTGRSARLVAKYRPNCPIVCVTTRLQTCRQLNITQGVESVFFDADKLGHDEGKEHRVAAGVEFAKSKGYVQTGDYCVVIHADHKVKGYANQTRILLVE
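0.1 nM LmPK, 0.5 mM PEP, 0.1 mM ADP; 50 mM imidazole pH 7.2, 7 mM MgCl2, 50 mM KCl; 1 h RT. Kinase-Glo luminescence readout, normalized to no-enzyme (full inhibition) and uninhibited wells.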
FBPA Giardia inh: qHTS Assay for Inhibitors of Fructose-1,6-bisphosphate Aldolase from Giardia Lamblia | A8B2U2 | purified Giardia FBPA | Potency, µM (highest dose often 59.6 µM), for the others: top-dose activity, negative = inhibition, actives largely listed as inhibitors | 0.71% of 290,000 active | AID 2451, 2010; also: potency is read from the fitted curve at half-maximal effect; % is scaled to controls: 0 for no effect and ±100 for the full control effect; nearly all actives have a fitted effect of over 55% in size
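40 nM FBPA preincubated 10 min at RT with compound (up to 57.5 uM final), then substrate plus GAPDH/TPI/NAD/arsenate coupling and diaphorase/resazurin added. Fluorescence read after 20 min at RT, 525/598 nm.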
Shiga inhibitor: A qHTS for Small Molecule Inhibitors of Shiga Toxin. 9.2% of 290,000 active. AID 2315, 2010. inhibition, % at 38.7 µM. Vero cells, Shiga toxin protein synthesis inhibition reporter; in the data active = inhibition mostly above about 28%, no sharp cut-off; inactive = mostly below about 43%; also: 0% is about no effect
Sm TGR block: qHTS Assay for the Inhibitors of Schistosoma Mansoni Peroxiredoxins | Schistosoma mansoni thioredoxin glutathione reductase (TGR), Q962Y6 | purified TGR, DTNB reduction, TNB absorbance 405 nm | Potency, µM (titrated, usually from 114 µM), inactives show top-dose activity change, negative = inhibition, usual class: inhibitors | 3% of 360,000 active | AID 485364, 2010; also: potency is read from the fitted curve at half-maximal effect; % is scaled to controls: 0 for no effect and ±100 for the full control effect; nearly all actives have a fitted effect of over 60% in size
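TGR 20 nM + NADPH 100 uM (dispensed conc.), cpd preinc 15 min RT; start with NADPH (500 uM addition) then DTNB (15 mM addition). Kinetic TNB absorbance, 405 nm filter. Four-parameter Hill fit across titration.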
CHX counter: Cycloheximide Counterscreen for Small Molecule Inhibitors of Shiga Toxin | AID 2314, 2010 | 12% of 300,000 active | cell reporter, cycloheximide protein synthesis inhibition counterscreen | max response, %; in the data active = max response mostly above about 13%, no sharp cut-off; inactive = mostly below about 14%; also: read at 38.3 µM for the half of the compounds with a filed dose; 0% is about no effect
TbPYK inhibitor: qHTS of Trypanosoma Brucei Inhibitors; pyruvate kinase (Trypanosoma brucei), Q57TT1; TbPYK enzyme, Kinase-Glo Plus ATP luminescence, 45 min; Potency, µM (titrated, usually from 76.8 µM), without a hit: at the highest dose activity, negative = inhibition, actives largely listed as inhibitors; 0.12% of 410,000 active; AID 624173, 2012; also: potency is read from the fitted curve at half-maximal effect; % is scaled to controls: 0 for no effect and ±100 for the full control effect; nearly all actives have a fitted effect of over 50% in size
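Activity of T. brucei pyruvate kinase was followed by Kinase-Glo Plus luminescence after the enzyme reacted 45 min at room temperature with 130 uM ADP (final) and substrate. Test compounds were added before ADP at multiple concentrations.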
An asterisk follows results filed as active. Unless noted, calls follow the shape of the dose curve; as a rule, active = well fitted curve in the direction sought with a large enough effect; inconclusive = small, poorly fitted or top-dose-only effect, or another doubt; inactive = no such curve, though single readings can be large; an effect the other way counts as inactive or inconclusive.

`COc1ccc(NC(=O)c2c(N)cnn2C)cc1` gave LmPK inh -3%, FBPA Giardia inh -3%, Shiga inhibitor 25, Sm TGR block 12%, CHX counter 18* and TbPYK inhibitor -4%.
`Cc1ccc(NC(=O)c2cnc3ccccc3n2)cc1C` gave LmPK inh -5%, FBPA Giardia inh -4%, Shiga inhibitor 67*, Sm TGR block 2%, CHX counter 51* and TbPYK inhibitor -3%.
`Nc1nc(Cl)cc(-c2ccccc2)n1` gave LmPK inh 0%, FBPA Giardia inh 3%, Shiga inhibitor -3, Sm TGR block 7%, CHX counter 1 and TbPYK inhibitor 1%.
For Cc1csc(NS(=O)(=O)c2ccc(Cl)cc2)n1 the results were LmPK inh 1%, FBPA Giardia inh inconclusive, Shiga inhibitor 15, Sm TGR block 2%, CHX counter 3 and TbPYK inhibitor 5%.
For Cc1cc2n(n1)C(c1cn(-c3ccccc3)nc1C)Nc1ccccc1-2 (configuration not stated) the results were LmPK inh -3%, FBPA Giardia inh -2%, Shiga inhibitor 6, Sm TGR block 2%, CHX counter 4 and TbPYK inhibitor -3%.
Screening CC1=NN(C(N)=S)C(=O)C1N=Nc1ccc(Cl)cc1Cl (configuration not stated) returned LmPK inh -8%, FBPA Giardia inh 16%, Shiga inhibitor 77*, Sm TGR block -1%, CHX counter 25* and TbPYK inhibitor 3%.
Screening Brc1ccc(-c2csc(/N=C/N3CCOCC3)n2)cc1 returned LmPK inh -5%, FBPA Giardia inh -2%, Shiga inhibitor 49, Sm TGR block -7%, CHX counter 36* and TbPYK inhibitor 1%.
Screening Cc1ccc(S(=O)Cc2ccc(C(=O)NC3CCCCCC3)o2)cc1 (configuration not stated) returned Sm TGR block inconclusive and TbPYK inhibitor 2%.
Screening CCOC(=O)CC(=O)CSc1nc2ccsc2c(=O)n1Cc1ccccc1 returned Sm TGR block 3% and TbPYK inhibitor 0%.
COc1ccc(OCC(=O)OC2CCN(C)CC2)cc1 was read as LmPK inh 8%, FBPA Giardia inh 0%, Shiga inhibitor -15, Sm TGR block -31%, CHX counter 13 and TbPYK inhibitor 6%.
Screening Cc1cnc(CN(C)C(=O)c2cc(COc3c(F)cccc3F)on2)[nH]1 returned LmPK inh 4%, FBPA Giardia inh -1%, Shiga inhibitor -3, Sm TGR block 14%, CHX counter -2 and TbPYK inhibitor 1%.
For O=C(N/N=C/c1c[nH]c2ccccc12)c1ccccc1 the results were LmPK inh 3%, FBPA Giardia inh 6%, Shiga inhibitor 128*, Sm TGR block -1%, CHX counter 47* and TbPYK inhibitor 9%.
`CCCn1nc(NC(=O)c2cccs2)c2cc3cc(OC)ccc3nc21` gave LmPK inh 4%, FBPA Giardia inh inconclusive, Shiga inhibitor 29*, Sm TGR block 1%, CHX counter 18* and TbPYK inhibitor 0%.
`COc1ccc(N2CCN(S(=O)(=O)c3cc4c(cc3C)NC(=O)CO4)CC2)cc1` gave LmPK inh 0%, FBPA Giardia inh 2%, Shiga inhibitor 15, Sm TGR block -1%, CHX counter 1 and TbPYK inhibitor 3%.
For COc1ccc(C(=O)COc2ncnc3cc(Cl)ccc23)cc1 the results were LmPK inh 5%, FBPA Giardia inh 4%, Shiga inhibitor 17, Sm TGR block -6%, CHX counter 2 and TbPYK inhibitor 3%.
`Cc1cc(Nc2ccc3c(c2)OCCO3)c2cc(Cl)ccc2n1` gave LmPK inh 0%, FBPA Giardia inh -16%, Shiga inhibitor 79*, Sm TGR block 0%, CHX counter 68* and TbPYK inhibitor -1%.
O=C1/C(=C/c2ccc(O)cc2)COc2ccccc21 was read as LmPK inh -9%, FBPA Giardia inh 6%, Shiga inhibitor 45*, Sm TGR block inconclusive, CHX counter 29* and TbPYK inhibitor inconclusive.
For CCc1nc2ccc(C(=O)NCCOc3ccc(OC)cc3)cn2c1N(C)Cc1cccs1 the results were TbPYK inhibitor 1%.
Cc1cc(=O)n2c(nc3ccccc32)s1 was read as TbPYK inhibitor -9%.
Screening Cc1cccc(-c2nc(CCNC(=O)COc3ccccc3)cs2)c1 returned Sm TGR block 4% and TbPYK inhibitor 0%.
`O=C1c2ccccc2C(=O)N1CCc1nc(-c2ccncc2)no1` gave LmPK inh 2%, FBPA Giardia inh -3%, Shiga inhibitor -13, Sm TGR block 4% and CHX counter -3.
For O=C(Nc1ccc(O)c2c(=O)cc(-c3ccccc3Cl)oc12)c1cc(Cl)cc(Cl)c1 the results were FBPA Giardia inh 7%, Shiga inhibitor -6 and CHX counter -2.
For CCOC(=O)c1cccc(NC(=O)[C@H](CSCc2ccccc2)N2Cc3ccccc3C2=O)c1 the results were Sm TGR block 6% and TbPYK inhibitor 2%.
For CCCC(O)c1nc2ccccc2n1Cc1ccccc1OC (configuration not stated) the results were Sm TGR block -16% and TbPYK inhibitor -1%.
For COc1cc(OC)cc(C(=O)Nc2ccc(NC(=O)c3ccco3)c(C)c2)c1 the results were LmPK inh inconclusive, FBPA Giardia inh -7%, Shiga inhibitor 36, Sm TGR block 40µM*, CHX counter 1 and TbPYK inhibitor -17%.
Screening COc1ccc(-c2noc(CN(C)Cc3ccccc3)n2)cc1 returned LmPK inh 0%, FBPA Giardia inh 7%, Shiga inhibitor 18, Sm TGR block 9%, CHX counter 11* and TbPYK inhibitor -3%.
Screening O=P(O)(OCc1ccccc1)OCc1ccccc1 returned Sm TGR block -14% and TbPYK inhibitor -14%.
Screening Cc1cccc(N2CCN(C(=O)CNC(=O)c3ccccc3)CC2)c1C returned LmPK inh 0%, Shiga inhibitor 63*, Sm TGR block -1%, CHX counter 33* and TbPYK inhibitor 5%.
